Only some compounds are listed: those with a hit (about 2.3% of all), similar ones and a draw of the others.
USP1-UAF1 inh: inhibitors of human USP1/UAF1 deubiquitinase; recombinant USP1/UAF1, Ub-Rhodamine cleavage fluorescence; actives 0.23% (n = 390,000); Potency, µM (top dose mostly 57.1 µM), for inactives: at the top dose activity change, negative = inhibition, hits mostly inhibitors; O94782; note: potency is the fitted concentration of half-maximal effect; nearly all actives have a fitted effect of over 60% in size
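1 nM enzyme complex + cpd, 15 min RT; start with Ub-Rho 150nM final; kinetic fluorescence ex 480/em 540, 6 reads q60 s. Buffer 50mM HEPES pH 7.8, 0.5mM EDTA, 0.1 mg/ml BSA, 1mM TCEP, 0.01% Tween-20.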
FBPA coupling cs: coupling enzyme interference in Giardia aldolase counter-screen | coupling enzyme system counterscreen, AmpLite Red fluorescence | activity change, negative = inhibition, % at 58.2 µM, hits read low | actives 0.67% (n = 290,000) | AID 2472; in the data active = activity change below about -30%
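Activity here indicates interference with the coupling reaction, not aldolase inhibition. Compounds at 57.5 uM final met coupling enzymes for 10 min at RT; substrate and AmpLite Red detection followed, with a 525/598 nm fluorescence read after 20 min.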
Tau FP inhib: tau fibrillization inhibition (FP) | actives 0.39% (n = 280,000) | P10636 | K18 P301L tau heparin fibrillization, Alexa594 FP, 6 h | AID 1468 | Potency, µM (doses to about 57.7 µM), for the others: top-dose activity, negative = inhibition, hits mostly inhibitors; note: potency is the fitted concentration of half-maximal effect; nearly all actives have a fitted effect of over 55% in size
Target sequence (P10636 561-689 P618L limits assumed): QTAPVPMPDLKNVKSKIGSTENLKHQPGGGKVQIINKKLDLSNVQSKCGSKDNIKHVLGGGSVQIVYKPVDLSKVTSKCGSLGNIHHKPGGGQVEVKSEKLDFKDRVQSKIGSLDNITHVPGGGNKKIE
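Heparin (20 uM) drove fibril formation of recombinant tau K18 P301L, 15 uM unlabeled with 0.24 uM Alexa 594 label, for 6 hr at 37 C in 100 mM sodium acetate pH 7. Fluorescence polarization (555/632 nm) read 1 hr after 30 uM ThT.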
Tau fluor cs: counter-screen for tau fibril formation inhibitors; Potency, µM (series often up to 57.7 µM), for inactives: at the top dose activity change, negative = decrease; actives 0.93% (n = 280,000); tau K18 P301L Alexa594 fluorescence, heparin fibrillization; AID 1463; note: potency is the fitted concentration of half-maximal effect; nearly all actives have a fitted effect of over 55% in size
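Human tau K18 P301L (15 uM unlabeled, 0.24 uM Alexa 594-labeled) in 100 mM sodium acetate pH 7 with 20 uM heparin, 6 hr at 37 C. ThT 30 uM added, 1 hr ambient; Alexa 594 FP and total fluorescence read at 555/632 nm.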
Tau ThT inhib: inhibitors of human tau fibril formation, thioflavin T binding. recombinant tau K18 P301L (four-repeat tau fragment), heparin-induced fibrillization, ThT fluorescence. AID 1460. P10636. Potency, µM (titrated, usually from 57.4 µM), inactives show top-dose activity, negative = inhibition, hits mostly inhibitors. actives 2.1% (n = 270,000); note: potency is the fitted concentration of half-maximal effect; nearly all actives have a fitted effect of over 55% in size
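Heparin-induced fibrillization of the P301L-mutant K18 repeat-domain fragment of human tau was followed by ThT binding in quantitative high-throughput format.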
Numbers without * were called inactive; ? = inconclusive; . = not tested or not shown; [ ] = another dose, or the depositor's remark. Unless noted, calls come from the whole dose curve; as a rule, active = well fitted curve in the direction sought with a large enough effect; inconclusive = small, poorly fitted or top-dose-only effect, or another doubt; inactive = no such curve, though single readings can be large; an effect the other way counts as inactive or inconclusive. % is set by controls: 0 for no effect and ±100 for the full control effect.

SMILES | USP1-UAF1 inh | FBPA coupling cs | Tau FP inhib | Tau fluor cs | Tau ThT inhib
Cc1[nH]n(C(N)=S)c(=O)c1N=Nc1ccc2ccccc2c1 | -12.2% | 1.3 | 3.0% | ? | 2.82µM*
COc1cc(NC(=O)CSc2ncc3c(n2)-c2ccc(Cl)cc2N(Cc2ccccc2)S3(=O)=O)cc(OC)c1 | -14.0% | . | ? | -27.4% | 0.6%
COC(=O)CC1(c2ccccc2)C(=O)c2ccccc2C1=O | -7.1% | 1.7 | -3.6% | -11.7% | -7.9%
COc1ccc(C(=O)/C=C/c2cn(CC(O)CN3CCOCC3)c3ccccc23)cc1 (stereo not drawn) | ? | -3.2 | ? | ? | 10µM*
Cc1ccc(Cl)cc1NC1=C/C(=N\S(=O)(=O)c2cccs2)c2ccccc2C1=O | 3.16µM* | -45.7* | -2.1% | ? | 4.47µM*
N#Cc1c(/N=C/c2cccs2)sc2c1CCCCC2 | -4.7% | -2.7 | -5.9% | -26.3% | 3.16µM*
CCOC(=O)CNC(=O)/C=C/c1ccc2c(c1)OCO2 | -19.2% | 1.7 | 2.3% | 9.0% | -0.2%
Cc1ccc(C(=O)COC(=O)c2cccc(NC(=O)c3ccc(Cl)cc3Cl)c2)cc1 | -13.7% | . | ? | -15.0% | 5.0%
Nc1nonc1N/N=C/c1c(O)ccc2ccccc12 | -16.2% | -9.4 | 4.9% | 10µM*[quencher] | ?
O/C(=C\c1nc2ccccc2nc1/C=C(\O)c1ccccc1)c1ccccc1 | -2.1% | -47.9* | 3.1% | -7.6% | ?
COc1cc([N+](=O)[O-])ccc1NC(=S)N1CCOCC1 | -22.2% | -14.2 | . | . | .
Cc1ccc(N2C(=O)/C(=C\c3ccco3)SC2=S)cc1 | -25.0% | -9.4 | -1.9% | -18.2% | -13.0%
COc1ccccc1Nc1nc(-c2cccc([N+](=O)[O-])c2)cs1 | -22.5% | -8.1 | 1.0% | 14.1µM*[quencher] | ?
CCN1/C(=C2\OC(=S)N(C)C2=O)C=Cc2ccccc21 | -7.3% | -1.1 | -1.0% | -13.5% | ?
CC(C)NC(=O)c1ccc(CN2CCC(Cc3ccccc3)CC2)cc1 | -20.9% | 1.5 | . | . | .
Cc1noc(C)c1-c1ccc2ncnc(NCc3ccc(-c4ccccc4)cc3)c2c1 | . | -0.9 | . | . | .
CCCCC(=O)Nc1nc(C)c(-c2csc(Nc3cc(Cl)ccc3OC)n2)s1 | -28.2% | 0.3 | -3.9% | ? | ?
COc1ccc(-c2c(-c3ccc(OCC(=O)NN)cc3O)n[nH]c2C)cc1OC | -24.7% | -1.7 | . | . | .
COC(=O)c1cc(OC)c(OC)cc1NCC(=O)Nc1cccc(C(F)(F)F)c1 | -20.3% | -0.9 | ? | 17.8µM*[quencher] | ?
COC(=O)C(Nc1ccccc1Cl)(c1cc(C)c(O)c(C)c1)C(F)(F)F (stereo not drawn) | -6.5% | 0.6 | ? | ? | -16.8%
O=C(NCCNc1ccccc1[N+](=O)[O-])c1cc(F)c(F)cc1Cl | -0.1% | 0.5 | . | . | .
Cc1nc2ccc(NC(=S)NC3CCCCC3)cc2nc1C | 4.0% | -34.6* | 2.0% | ? | ?
Cc1[nH]n2c(=O)c3c(nc2c1-c1ccc(Cl)cc1)CCC3 | -4.0% | 1.1 | 6.5% | 1.4% | -6.8%
O=C(Nc1ccccc1)/C(=C/c1ccccc1)c1ccccc1 | -18.5% | -4.4 | 20µM* | ? | -21.1%
Cc1ccc(C(=O)Nc2ccccc2)cc1S(=O)(=O)Nc1ccc(Br)cc1 | ? | . | 15.8µM* | ? | 3.9%
SMILES | USP1-UAF1 inh | FBPA coupling cs | Tau FP inhib | Tau fluor cs | Tau ThT inhib
COc1ccccc1Nc1nc(-c2cccs2)cs1 | -11.4% | -4.9 | 1.4% | ? | 14.1µM*
CCOC(=O)C1=C(CC)OC(N)=C(C#N)C1c1cccs1 (stereo not drawn) | -3.2% | -3.6 | -11.0% | -21.7% | -18.8%
COC1=CC(=O)c2ccccc2C1=O | 12.6µM* | . | . | . | .
Cn1cccc1-c1nc2ccc(NC(=O)c3cccs3)cc2[nH]1 | -1.0% | -2.9 | 6.5% | ? | 11.2µM*
CCc1nn2c(=O)cc(COc3ccc(/C=C4\C(=N)N5N=C(C)SC5=NC4=O)cc3)nc2s1 | -12.8% | 7.2 | 0.5% | -16.6% | 12.6µM*
O=C(O)C(Cc1ccccc1)N1C(=O)/C(=C/c2ccccc2)SC1=S (stereo not drawn) | -15.7% | 7.4 | -0.1% | -0.5% | ?
COc1ccc(S(=O)(=O)Nc2cc(SCC(=O)O)c(O)c3ccccc23)cc1 | 31.6µM* | -47.2* | . | . | .
COc1ccc(NC(=O)N2CCN(c3ccc([N+](=O)[O-])cc3)CC2)cc1OC | -5.6% | -10.2 | -4.4% | -23.4% | 8.91µM*
CCN1/C(=C\c2ccc3cc(C)ccc3[n+]2CC)Sc2cc(C)c(C)cc21 | -14.9% | 2.2 | ? | ? | 7.94µM*
CCOc1ccc(/C=C2\SC(=S)N(NS(=O)(=O)c3ccccc3)C2=O)cc1OC | -14.4% | 8.3 | 7.5% | -6.1% | 14.1µM*
COc1ccc(C(=O)N(Cc2cc(OC)c(OC)c(OC)c2)CC2CCCO2)cc1 (stereo not drawn) | -9.3% | . | -5.8% | -5.2% | 3.2%
Cc1cc(Nc2cccc(Cl)c2)nc2ccc(NC(=O)c3cncc(Br)c3)cc12 | -29.8% | . | -11.2% | 6.31µM*[quencher] | ?
Cc1nn(-c2ccccc2)c(Cl)c1/C=N/Nc1ccc(S(=O)(=O)Nc2ccccc2C(=O)O)cc1[N+](=O)[O-] | -23.2% | 6.1 | 12.7% | ? | 8.91µM*
CCOc1ccc(/C=C/C(=O)c2ccccc2)cc1 | ? | 2.8 | 6.2% | -19.2% | ?
Fc1ccc(N2CCN(C3=Nc4cccc5cccc3c45)CC2)cc1 | -16.9% | -4.5 | -1.0% | -24.3% | 4.47µM*
O=C(O)CCN1C(=O)/C(=C\c2ccc(-c3nc4ccccc4s3)o2)SC1=S | ? | -5.2 | -15.5% | -27.7% | 2µM*
COc1ccc(C(=O)N2CCC3(CCN(Cc4nccs4)CC3)CC2)cc1 | . | 0.9 | . | . | .
N#Cc1c(/N=C/c2ccc(Br)s2)sc2c1CCC2 | -7.6% | -0.2 | -5.9% | -13.7% | ?
O=C(CSc1nnc2ccccn12)Nc1ccccc1C(=O)O | -9.1% | 4.9 | 0.2% | -8.7% | -8.7%
C=CCC1(O)CCOc2ccccc21 (stereo not drawn) | . | -2.0 | 5.6% | 7.4% | 7.8%
C/C(=N\Nc1ccc(S(N)(=O)=O)cc1[N+](=O)[O-])c1ccco1 | -3.3% | 1.2 | -3.6% | ? | 5.01µM*
COCCCNC(=O)CSc1nc(-c2ccc(OC)c(OC)c2)[nH]c1-c1ccc(F)cc1 | -12.3% | . | 15.8% | ? | ?
Nc1nc(Nc2cccc(F)c2)nc(NCc2ccco2)c1[N+](=O)[O-] | -10.3% | -1.2 | ? | ? | .

Screening data: PubChem BioAssay, National Center for Advancing Translational Sciences (NCATS)
